Measured values taken from PubChem BioAssay AID2642 (Johns Hopkins Ion Channel Center, 2010).
Screen size: about 310,000 compounds; about 3,900 (1.3%) were called active.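 How the source made its calls: active means compounds whose thallium flux B-score, printed positive for inhibition, exceeds three library SD while starting fluorescence stays within three; inactive means the rest.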 What follows is part of a selection rich in actives, with near analogues and random picks from the rest.

molecular target: Potassium voltage-gated channel subfamily KQT member 1 (Homo sapiens) (UniProt P51787); experiment: inhibitors of human KCNQ1 channel, primary screen, cell-based, thallium flux, high-throughput (AID 2642); details: CHO-K1 KCNQ1, FluxOR thallium flux fluorescence, at 10 µM; stronger effect = higher value;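 further: channel opened by potassium depolarization with thallium stimulus after 20 min compound exposure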
Sequence (P51787 whole entry, looked up): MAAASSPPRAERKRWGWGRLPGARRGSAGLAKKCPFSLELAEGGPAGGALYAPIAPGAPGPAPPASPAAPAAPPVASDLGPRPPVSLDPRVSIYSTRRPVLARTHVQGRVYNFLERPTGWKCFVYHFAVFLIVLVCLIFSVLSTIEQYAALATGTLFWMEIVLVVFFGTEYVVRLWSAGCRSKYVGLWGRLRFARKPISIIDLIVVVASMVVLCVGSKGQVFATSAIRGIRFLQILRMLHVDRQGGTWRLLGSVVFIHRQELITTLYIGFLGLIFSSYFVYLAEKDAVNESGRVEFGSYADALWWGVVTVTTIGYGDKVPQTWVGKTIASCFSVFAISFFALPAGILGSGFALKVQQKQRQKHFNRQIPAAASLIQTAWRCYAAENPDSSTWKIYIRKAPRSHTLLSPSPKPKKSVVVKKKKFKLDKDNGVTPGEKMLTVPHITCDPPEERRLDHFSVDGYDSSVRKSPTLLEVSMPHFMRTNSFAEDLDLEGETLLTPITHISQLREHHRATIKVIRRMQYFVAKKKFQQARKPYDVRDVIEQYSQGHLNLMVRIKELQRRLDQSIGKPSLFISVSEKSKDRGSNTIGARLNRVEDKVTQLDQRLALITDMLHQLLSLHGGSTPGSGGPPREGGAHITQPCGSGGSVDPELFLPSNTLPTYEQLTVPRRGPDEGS

B-score, inactive:
Cc1cc(C)cc(N(CC(=O)NCC2CCCO2)S(=O)(=O)c2c(C)noc2C)c1 (configuration not stated), Cc1sc(NC(=O)c2ccc3ncsc3c2)c(C(N)=O)c1C, CCOC(=O)C1CCN(C(=O)C2CCN(S(=O)(=O)CC)CC2)CC1, COc1cc(C(=O)Nc2oc(-c3ccccc3)c(-c3ccccc3)c2C#N)cc(OC)c1OC, CCC(C)NC(=O)CN(C1CCCCC1)S(C)(=O)=O (configuration not stated), Cc1ccc(S(=O)(=O)NC(=O)Nc2nc(-c3ccc(F)c(F)c3)cs2)cc1, CC(C)N(C(=O)Cn1cc(S(=O)(=O)CC(=O)N2CCOCC2)c2ccccc21)C(C)C, COc1ccc(OC)c(S(=O)(=O)NCCC(C)C)c1, Cn1nc(-c2ccccc2)c(CO)c1Sc1ccccc1, CCOC(=O)C1CCCN(C(=O)CN(c2ccc(OC)cc2)S(=O)(=O)c2c(C)noc2C)C1 (configuration not stated), C=C(C)CNC(=O)c1ccc(OC2CCN(C(=O)COC)CC2)cc1, COc1ccccc1N(C)S(=O)(=O)c1ccc(Cl)c(C(=O)N2CCC(C(N)=O)CC2)c1, Clc1ccc(CSc2nnc3c(n2)[nH]c2ccccc23)cc1, O=C(COC(=O)/C=C/c1cccs1)NC1CCCCC1, COc1cc(N2C(=O)c3ccccc3C2=O)c(Cl)cc1C(=O)OCC(=O)N1CCOCC1, OCC1(Cc2ccccc2C(F)(F)F)CCN(Cc2cccc3cnccc23)CC1, CC(C)CCNC(=O)Cn1c(=O)oc2cc(S(=O)(=O)N3CC(C)CC(C)C3)ccc21 (configuration not stated), O=C(c1cc2sccc2n1Cc1ccc(F)cc1)N1CCc2ccccc21, Clc1ccc2nc(CSc3ccccc3)cn2c1, Cc1ccc(SCC(=O)NC(=O)NCc2ccco2)c(C)c1, O=C(Nc1nnc(-c2ccccc2)o1)c1cc(-c2cccs2)nc2ccccc12, COC(=O)c1ccccc1NC(=S)NC(=O)c1ccccc1F, CCOC(=O)c1sc(NC(=O)CSc2ncccn2)c(C#N)c1C, O=C(COC(=O)c1cc2c(s1)CCCC2)NCc1ccccc1Cl, COc1ccc(-c2ccc(Nc3ccc(S(=O)(=O)N4CCCC4)cc3)nn2)cc1OC, Cc1nn(-c2ncc(C(F)(F)F)cc2Cl)c(=O)n1-c1ccccc1, Cc1ccccc1NC(=O)NCc1ccco1, CCc1nc(N2CCN(C(C)=O)CC2)c2c3c(sc2n1)CCCC3, CCNS(=O)(=O)c1ccc(NC(=O)Nc2cccc(C(F)(F)F)c2)cc1, COc1ccc(OC)c(CCNC(=O)CCn2ccc3cc(S(=O)(=O)N4CCCC4)ccc32)c1, Cc1ccc(NS(=O)(=O)c2ccc(C(C)(C)C)cc2)cn1, O=C(O)c1ccccc1-c1ccccc1C(=O)Nc1ccccc1Br, CCCn1c(C)cc(/C=C(\C#N)C(=O)OCC(=O)N(C)c2c(N)n(Cc3ccccc3)c(=O)[nH]c2=O)c1C, COc1ccccc1Cn1c(C)nnc1-c1cnn(C)c1N, COc1ccc(Nc2ncnc3sc(C)cc23)cc1, CCc1nnc(NC(=O)CSc2nnc(-c3ccncc3)n2Cc2ccccc2)s1, O=C1/C(=C/c2ccc(F)cc2)SC(=S)N1CCCC(=O)N1CCCCC1CCO (configuration not stated), CCOC(=O)C1CCN(Cc2nnc(-c3cccc(Br)c3)o2)CC1, COc1ccc2[nH]c3c(=O)n(Cc4ccco4)cnc3c2c1, Cc1ccc(NC(=O)COc2ccc(-n3ccnc3)cc2)cc1Cl, Cc1ccc(N(CC(=O)Nc2cccc(N(C)S(C)(=O)=O)c2)S(C)(=O)=O)cc1, Cc1cccc(N2CCC(NCc3c(C(=O)N4CCCCC4)nc4c(C)cccn34)CC2)c1, CCC(=O)Nc1ccc(C(=O)Nc2ccc3c(c2)C(=O)N(CC2CCCO2)C3=O)cc1 (configuration not stated), COC(=O)c1sc(N2CCN(Cc3ccccc3)CC2)nc1N, COCCn1cnc2c1c(=O)n(Cc1ccc(Br)cc1)c(=O)n2Cc1ccccc1, CCCc1ccc(C(=O)[C@@H]2[C@@H](C(C)=O)N3c4ccc(F)cc4C=C[C@@H]3[C@@]23C(=O)Nc2ccccc23)cc1, CCCC(NS(=O)(=O)c1ccc(OC)cc1)C(=O)O (configuration not stated), CCC(C)[C@H](NC(=O)N1c2ccccc2NC(=O)[C@@H]1C(C)C)C(=O)N[C@@H](Cc1ccccc1)C(=O)O (some centres not stated), COC(=O)c1ccc(S(=O)(=O)N2CCc3ccccc3C2)cc1, Cc1ccccc1Cn1c(=O)[nH]c2ccccc21, O=C(O)CCCn1c(=O)c2cccn2c2ccc(F)cc21, CCCCCCOc1ccc(OC(=O)c2cccnc2)cc1, CC(C)[C@H](NC(=O)N1CCn2c1nc1ccccc12)C(=O)NCc1ccc2c(c1)OCO2, CON(C)S(=O)(=O)c1ccc2c(c1)NC(=O)C1CCCN21 (configuration not stated), Cc1cccc(CSc2nnc(NC(=O)CSc3nnc(C)s3)s2)c1, COc1cccc(NC(=O)CN(C)C(C)C(=O)Nc2ccc(C#N)cc2)c1 (configuration not stated), Cc1ccc(C)c(NC(CC(=O)c2ccccc2)C(=O)OCC(=O)c2cccs2)c1 (configuration not stated), O=C1OC(OC(=O)c2ccccc2Br)C(N2CCOCC2)=C1Cl (configuration not stated), CCOC(=O)N1CCN(C(=O)C2CCN(Cc3ccc(OC)cc3OC)CC2)CC1, c1ccc(-c2nnc(N3CCOCC3)c3ccccc23)cc1, O=C(O)CCCCCCCCCC[n+]1ccccc1, CCN(C(=O)COc1ccc(C(=O)c2ccccc2)cc1)c1ccccc1, COc1ccc(S(=O)(=O)N2CCCC(C(=O)NCCCn3ccnc3)C2)cc1OC (configuration not stated), O=C(CSc1ccc(-c2cccs2)nn1)Nc1ccccc1F, CNC(=O)c1ccsc1NC(=O)c1ccc(S(=O)(=O)N2CCOCC2)cc1, COc1cc(C(=O)NCC(=O)N2CC=C(c3ccccc3)CC2)cc(OC)c1OC, CCOC(=O)N1CCN(C(=O)C2CCN(S(=O)(=O)c3cc(Cl)ccc3OCC)CC2)CC1, O=C(NCCN1CCOCC1)c1ccc2c(c1)N(Cc1ccc(Cl)cc1)CCS2, Cc1ccc(NC(=O)Nc2cccnc2)cc1, CCCCNCc1ccc(SC)cc1, Cc1c(OC(C)C(=O)NCC2CCC(C(=O)O)CC2)ccc2c1oc(=O)c1ccccc12 (configuration not stated), COc1ccc2c3c(c(=O)oc2c1OCC(=O)C(C)(C)C)CCCC3, CCc1cc(C(=O)OC)c(NC(=O)CC2Sc3ccc(C(F)(F)F)cc3NC2=O)s1 (configuration not stated), O=C1c2ccccc2C(=O)c2c1cccc2N1CCN(CCO)CC1, Cc1ccc(S(=O)(=O)N2CCN(CC(=O)N/N=C/c3ccc(Br)s3)CC2)cc1, COCCn1c(N)c(NCc2ccccc2)c(=O)[nH]c1=O, COc1ccc(C(CNC(=O)c2cccc(S(=O)(=O)Nc3ccccc3Cl)c2)N2CCOCC2)cc1 (configuration not stated), Cc1cc(=O)oc2c3c(cc(OCC(=O)NCCC(=O)N[C@@H](C)C(=O)O)c12)OC(C)(C)CC3, CC1(C)CC(=O)C=C(N2CCCC2)C1, COC(=O)c1c(NC(=O)COC(=O)[C@@H](NS(=O)(=O)c2ccccc2)C(C)C)sc2c1CCC2, Cc1cc(-c2ccc(C)c(S(=O)(=O)Nc3ccc(S(N)(=O)=O)cc3)c2)on1, COc1ccc(NC(C)=O)cc1NC(=O)CN1CCN(C2c3ccccc3-c3ccccc32)CC1, CCOC(=O)c1ccc(NC(=O)c2cccnc2)cc1, CC(NC(=O)COC(=O)c1ccc2c(c1)OCO2)c1ccccc1 (configuration not stated), Cc1ccccc1NC(=O)Nc1ccccc1N1CCCCC1, COc1ccc(S(=O)(=O)N2CCCCCC2)cc1C(=O)OCC(=O)Nc1cc(C)on1, CC(C)[C@H](NC(=O)N1CCn2c1nc1ccccc12)C(=O)NCCc1ccccc1

B-score, active:
COc1ccc(/C=C2/SC(=O)N(CCCCCC(=O)Nc3ccccc3C(=O)O)C2=S)cc1 6, Cc1ccccc1OCC(=O)Nc1ccc(N2CCN(C(=O)C(C)C)CC2)c(Cl)c1 6, CCC[C@@H]1C[C@@]1(CCC)[C@@H](NC(=O)c1ccccc1)c1ccc(C(=O)OC)cc1 12, O=C(NC(Nc1nc2ccc([N+](=O)[O-])cc2s1)(C(F)(F)F)C(F)(F)F)c1ccccc1 8, CCS(=O)(=O)C1=NSC2=NC(=O)/C(=C\c3cc(C)n(-c4cccc(OC)c4)c3C)C(=N)N21 8, CCCOc1ccc2c3c(c(=O)oc2c1OCCC)CCC3 8, N#Cc1c(-c2ccccc2)nc(SCc2cccc(C(F)(F)F)c2)[nH]c1=O 8, Cc1ccc(S(=O)(=O)Nc2ccc3ncccc3c2)cc1 6, COc1ccc(C(=O)C2CCCN(Cc3cccn3-c3ccccn3)C2)c(C)c1 (configuration not stated) 9, COc1ccc(Nc2ncnc3sc(-c4ccccc4)cc23)c(OC)c1 7, C=CCOc1cccc(C2C(C(=O)c3ccc(C)o3)=C(O)C(=O)N2c2nnc(C)s2)c1 (configuration not stated) 11, O=[N+]([O-])c1cccc(Nc2c3ccccc3nc3ccccc23)c1 8, Clc1cccc(-c2nc(NCC3CCCO3)c3ccccc3n2)c1 (configuration not stated) 6, C[n+]1ccc(/C=C/c2c[nH]c3ccccc23)cc1 13, Cc1oc2c(F)c(F)c(F)c(F)c2c1S(=O)(=O)Nc1cccc(C(F)(F)F)c1 12, CC1(C)CC(N2CCN(C(c3ccccc3)c3ccccc3)CC2)=CC(=[N+]2CCCCC2)C1 9, Fc1ccc2[nH]c3c(N4CCSCC4)ncnc3c2c1 8, CCOC(=O)c1c(NC(=O)C(C)Sc2c[nH]c3ccccc23)sc2c1CCC2 (configuration not stated) 12, O=C(OCC(=O)N(CCc1ccccc1)Cc1ccccc1)c1ccccc1[N+](=O)[O-] 6, Cc1cccc(Nc2ccccc2C(=O)NCc2ccco2)c1C 9
